Here are results for 24 molecules from PubChem BioAssay (NCATS).

Inconclusive results are not listed. Entries that show only a call come without a potency. The source made the active and inactive calls. Calls come from the whole dose curve; as a rule, active = well fitted cell-killing curve with a large enough effect; inconclusive = small, poorly fitted or top-dose-only effect; inactive = flat fitted curve, though single readings scatter.
Potency is the fitted concentration of half-maximal effect.

The experiment can be described thus: G06 Cancer Cell Toxicity qHTS against the NCATS CANVASS Library (AID 1347368). Note: nearly all actives have a fitted effect of over 60% in size. Particulars: G06 dog glioma cells, viability ATP luminescence, 72 h; series mostly up to 46.1 µM. The text has this: Natural products and their derivatives continue to be wellsprings of nascent therapeutic potential. However, many laboratories have limited resources for biological evaluation, leaving their previously isolated or synthesized compounds largely or completely untested. To address this issue, the Canvass library of natural products was assembled (https://tripod.nih.gov/canvass), in collaboration with academic and industry researchers, for quantitative high-throughput screening (qHTS) across a diverse set of cell-based and biochemical assays. The pure (>85% purity by liquid chromatography/mass spectrometry [LC/MS]) Canvass library of 346 natural products were submitted by 45 academic laboratories and companies around the world. We collected pure natural products to circumvent deconvolution and structure elucidation due to time and resource limitations. The library was formatted into 1536-well plates and evaluated in 50 qHTS (in an 11-pnt concentration series) bioassays with broad scope of disease-relevant mechanisms. The resulting data set from 50 different assays was then systematically analyzed to identify overall trends and specific natural products with interesting biological activities. Reported herein are the results of each individual qHTS and their corresponding assay protocol. This assay uses ATP (luminescence) content to measure the cytotoxiciy of compounds on G06 dog glioma cancer cell line. National Center for Advancing Translational Sciences (NCATS), Rockville, MD National Institute of Health (NIH), Bethesda, Maryland
Cancer Cell Toxicity qHTS protocol: for cell lines G06, J3T, and SDT. 1. In a 1536 well, tissue culture treated white solid bottom plates (Corning 7494), 5 uL of G06 cell solution (final concentration of 500 cells / well) was dispensed using the Multidrop Combi dispenser (Thermo Fisher Scientific) into columns 2, 3, 5-48. 2. Control and compounds were pin transferred (~23 nL volume) to the assay plates via Wako Pin-tool (Wako Automation, Richmond VA) equipped with a 1536 pin head. The compounds were transferred to columns 5-48 resulting in a final concentration ranging from 0.17 nM to 103 uM. Dose response titration of Bortezomib was pin transferred into column (1mM; 1:2 dilution; 16 points) resulting to a final concentration range of 0.1 nM - 4.6 uM. 3. The assay plates were further incubated in the at 37C, 5% CO2, 95% Rh for 72 hr. 4. After incubation, 3 uL of CellTiterGlo reagent (Promega) was added to the assay plates (column 1-48, rows 1-32) and centrifuged for 15 sec at 1000 rpm to remove bubbles. 5. Luminescence signal was acquired via the ViewLux plate reader (PerkinElmer) using a clear emission filter, 2 sec exposure, and 1x binning settings.
As to `COC1C(O)C(C)OC(OC2C(Oc3cccc4c(O)c5c(=O)oc6ccc(C)c7c(=O)oc(c34)c5c67)OC(C)C(O)C2O)C1O` (centres undefined), the Potency is 9350 nM (active).

Turning to `C/C=C1/CN2CC[C@@]34c5ccccc5N(C)[C@@H]3[C@@H]2C[C@@H]1[C@H]4C(=O)OC`, the Potency result is “inactive”. Consider `C=CC(C)(C)[C@@]12C[C@H]3C(=O)N/C(=C/c4cnc[nH]4)C(=O)N3[C@@H]1Nc1ccccc12`, for which the Potency result was “inactive”. Take `C=CC(C)(C)[C@@]12C[C@H]3C(=O)N/C(=C\c4cnc[nH]4)C(=O)N3[C@@H]1Nc1ccccc12`: the Potency entry was “inactive”. Next, `CC[C@@H]1CN2CCc3c([nH]c4cccc(OC)c34)[C@@H]2C[C@@H]1/C(=C\OC)C(=O)OC`: 23500 nM (active). Next, `C/C(=C\[C@H](C)C(=O)C[C@H](O)CC1CC(=O)NC(=O)C1)[C@@H]1OC(=O)/C=C/CC/C=C/C=C/[C@@H]1C`: 52.6 nM (active); `CCCC[C@@H]1CC[C@H]2CCCC(CCCO)N12` (some centres undefined): “inactive”; `C[C@]12CC(O)C3[C@@H](CCC4C[C@@H](O)CC[C@@]43CO)[C@@]1(O)CC[C@@H]2C1=CC(=O)OC1` (some centres undefined): 13200 nM (active). As for `C[C@]12CCC3[C@@H](CC[C@@H]4C[C@@H](O)CC[C@]34CO)[C@@]1(O)CC[C@@H]2C1=CC(=O)OC1` (some centres undefined), the Potency is 1870 nM (active). As for `CC[C@@H]1CN2CCC3(Nc4cccc(OC)c4C3=O)[C@@H]2C[C@@H]1/C(=C\OC)C(=O)OC` (some centres undefined), the Potency result was “inactive”.

Turning to `CO[C@H]([C@@H](C)[C@H]1O[C@]1(C)C[C@H](C)/C=C/C=C(\C)[C@H]1O[C@@H](CC(=O)O)CC[C@@H]1C)[C@@H](C)O`, the Potency was 29.6 nM (active). The same measure for `CO[C@@]12c3c(C)cc(O)c4c(=O)occ(c34)C(=O)[C@@H]1[C@]13COC(=O)c4c(O)cc(C)c(c41)C(=O)[C@H]2[C@@H]3OC(C)=O`: “inactive”; for `O[C@H]1C=C[C@@]23CCN(Cc4cc5c(cc42)OCO5)[C@@H]3C1`: “inactive”; for `CCC(=O)N[C@@H](C[C@H](C)C(Cl)(Cl)Cl)C(=O)N1C(=O)C=C(OC)[C@@H]1C[C@H](C)C(Cl)Cl`: “inactive”.

On to `C[N+](C)(C)CCc1c[nH]c2ccccc12`, for which the Potency result was “inactive”.

With `C/C=C1/CN2C3CC1C1=CCC(=O)N4c5ccccc5[C@@]3(C[C@@H]2C2=C[C@H]3C5CC6N(CC[C@@]67c6ccccc6N(C2=O)[C@@H]37)C/C5=C/C)[C@H]14` (some centres undefined), the Potency was 20900 nM (active). Next, `CO[C@H]1[C@H](O[C@H]2CC[C@]3(C=O)[C@H]4CC[C@]5(C)[C@@H](C6=CC(=O)OC6)CC[C@]5(O)[C@@H]4CC[C@]3(O)C2)O[C@H](C)[C@H](O)[C@@H]1OC`: 296 nM (active); `C/C=C(\C)C(=O)O[C@@H]1[C@@H](O)[C@@H]2O[C@H]3[C@H](O[C@@H](CCCCC)CCCCCCC(=O)CCC(=O)OC[C@@H](O2)[C@H]1OC(=O)/C=C/c1ccccc1)O[C@H](C)[C@H](OC(C)=O)[C@@H]3O`: 4.7 nM (active). For `CCCC[C@@H](C)/C=C1/CN2CCC[C@H]2[C@@](C)(O)[C@@H]1O`, the Potency entry was “inactive”.

For the molecule `CO[C@@H](/C=C/CC/C=C/C(=O)O)[C@@H](O)[C@H](C)/C=C(\C)[C@H](O)[C@H](C)C(=O)CCCC1CC(=O)NC(=O)C1`, the Potency entry was “inactive”.

`CO[C@H]1C[C@H](O[C@H]2[C@@H](O)C[C@H](O[C@H]3CC[C@]4(C=O)[C@H]5CC[C@]6(C)C(C7=CC(=O)OC7)CC[C@]6(O)[C@@H]5CC[C@]4(O)C3)O[C@@H]2C)O[C@H](C)[C@H]1O[C@H]1C[C@@H](OC)[C@@H](O[C@@H]2O[C@H](CO)[C@@H](O)[C@H](O)[C@H]2O)[C@@H](C)O1` (some centres undefined): the Potency is 264 nM (active). As for `C[C@]12CC(O)C3[C@@H](CC[C@@H]4C[C@@H](O)CC[C@]34CO)[C@@]1(O)CC[C@@H]2C1=CC(=O)OC1` (some centres undefined), the Potency was 4180 nM (active). As to `CCCCC1CC[C@H]2CCCC(CCC)N12` (some centres undefined), the Potency result was “inactive”.

On to `COC1=C(C2=C(OC)C(=O)c3cc4c(c(O)c3C2=O)C(=O)O[C@H](C)C4)C(=O)c2c(cc3c(c2O)C(=O)O[C@H](C)C3)C1=O`, for which the Potency result is “inactive”.
